Results on 6 molecules are retold here after PubChem BioAssay (NCATS).

A number with no mark means an inactive call. Records with an inconclusive call do not appear. The source made the active and inactive calls. Unless noted, calls follow the shape of the dose curve; as a rule, active = well fitted curve in the direction sought with a large enough effect; inconclusive = small, poorly fitted or top-dose-only effect, or another doubt; inactive = no such curve, though single readings can be large; an effect the other way counts as inactive or inconclusive.

Test [1] can be described thus: AP1 Signaling Pathway (AID 357; active = well fitted curve in either direction with a large enough effect, not every such curve was filed as active;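 also: ME-180 reporter cells stimulated with EGF at its EC50 level; % is scaled to controls: 0 for no effect and ±100 for the full control effect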). As to conditions: ME-180 AP-1-bla reporter, EGF-induced, beta-lactamase ratio, 5 h; at 7.69 µM (top of the series) unless noted. The method, boiled down:
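In this screen, ME-180 cells in Opti-MEM with 0.5% dialyzed FBS received EC50 EGF and compound titrations for 5 h. AP-1 reporter beta-lactamase was detected via CCF4 ratio, giving AC50 for positive and negative modulators.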

The target of test [2] is Cytochrome P450 1A2 (Homo sapiens) (UniProt P05177). Briefly: p450-cyp1a2 (AID 410; calls by dose curve; also: potency is read from the fitted curve at half-maximal effect). The method, boiled down: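 Luminescent readout of luciferin formed from Luciferin-ME by human CYP1A2; data normalized against complete inhibition by 57 uM furafylline. Enzyme 20nM, substrate 100uM at Km, 100mM KPO4 buffer, 60 min reaction at room temperature.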
Chain of Cytochrome P450 1A2 (Homo sapiens) (P05177 whole entry, looked up): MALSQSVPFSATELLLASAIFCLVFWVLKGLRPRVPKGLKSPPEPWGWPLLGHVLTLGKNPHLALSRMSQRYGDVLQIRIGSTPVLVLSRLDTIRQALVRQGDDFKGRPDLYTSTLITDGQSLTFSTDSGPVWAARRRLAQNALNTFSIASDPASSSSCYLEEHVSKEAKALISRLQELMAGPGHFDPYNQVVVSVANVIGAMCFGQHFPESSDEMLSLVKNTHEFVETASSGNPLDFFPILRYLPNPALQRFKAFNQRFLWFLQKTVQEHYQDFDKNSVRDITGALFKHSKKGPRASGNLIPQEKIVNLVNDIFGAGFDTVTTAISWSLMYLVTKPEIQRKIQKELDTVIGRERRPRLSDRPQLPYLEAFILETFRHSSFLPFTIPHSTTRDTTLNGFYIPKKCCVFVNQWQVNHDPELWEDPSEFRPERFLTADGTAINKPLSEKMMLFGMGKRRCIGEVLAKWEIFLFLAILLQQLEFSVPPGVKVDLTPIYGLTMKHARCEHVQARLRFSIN
Test [3] is described as follows: NFAT Signaling Pathway (AID 444; active = well fitted curve in either direction with a large enough effect, not every such curve was filed as active;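 also: carbachol stimulus at about its EC50 of 1 µM final; % is scaled to controls: 0 for no effect and ±100 for the full control effect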). The following applies: Jurkat NFAT-bla M1, carbachol, beta-lactamase ratio, 5 h; at 7.69 µM (top of the series) unless noted. The method, boiled down:
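Jurkat cells with NFAT-driven β-lactamase reporter and co-expressed M1 receptor, stimulated with carbachol (final 1 uM, ~EC50), compound titration, 5 h at 37 °C. CCF4 loaded 1 h at RT; 460/530 nm ratio gave %activity and AC50.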

The nature of test [4]: Stat Signaling Pathway (AID 446; active = well fitted curve in either direction with a large enough effect, not every such curve was filed as active;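 also: ME-180 cervical cancer cells given 40 pM IL-6 alongside compound; SIE-controlled beta-lactamase reporter measured as 460/530 nm FRET emission ratio; % is scaled to controls: 0 for no effect and ±100 for the full control effect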). The method, boiled down:
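Reporter line: ME-180 cervical carcinoma, SIE-beta-lactamase. Treatment: compound with 40 pM IL-6, 5 hrs, 37 C, in low-serum OPTI-MEM with 10 mM HEPES pH 7.3. Detection: 460/530 nm fluorescence.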

Test [5] addresses Glucocorticoid receptor (Homo sapiens) (UniProt P04150). In words: GR-EFC Redistribution (AID 451; calls by dose curve; also: potency is read from the fitted curve at half-maximal effect). As to conditions: CHO-K1 GR-EFC translocation, beta-gal luminescence, 2 h. The method in brief: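 CHO-K1 cells expressing nuclear EA and GR-ED fragments of b-gal; compounds titrated up to 46 uM final, 2 h at 37 C. GR nuclear translocation read as complemented b-gal luminescence after 1 h RT detection.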

The target of test [6] is Mitogen-activated protein kinase 10 (Mus musculus) (UniProt Q61831). In words: JNK3 AlphaScreen Assay (AID 530; active = well fitted curve in either direction with a large enough effect, not every such curve was filed as active;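 also: kinase came from lysate of stimulated human HepG2 cells; signal reports phosphorylation of biotinylated GST-cJun 1-79 at Ser73 with 10 µM ATP; % is scaled to controls: 0 for no effect and ±100 for the full control effect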). The method in brief: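 Pre-activated (IL-1β/TNFα) JNK3 in HepG2 lysates phosphorylates biotin-GST-cJun(1-79), 10 uM ATP; anti-phospho-cJun(Ser73) AlphaScreen read at room temperature, pH 7.6 Tris buffer. Compounds pre-incubated 15 min as titrations.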
Test [7] deals with Cytochrome P450 3A4 (Homo sapiens) (UniProt P08684). Briefly: qHTS Assay for Activators of Cytochrome P450 3A4 (AID 885). Also: nearly all actives have a fitted effect of over 65% in size. The method, boiled down:
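Signal was normalized against complete inhibition by 57 uM ketoconazole. The reaction used 20nM CYP3A4 with 25uM Luciferin-PPXE, 10-min compound preincubation and a 60-min NADPH-supported step at RT.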

Test [8] deals with Cytochrome P450 2D6 (Homo sapiens) (UniProt P10635). Briefly: qHTS Assay for Inhibitors and Substrates of Cytochrome P450 2D6 (AID 891). Also: potency is read from the fitted curve at half-maximal effect; nearly all actives have a fitted effect of over 60% in size. The method, boiled down:
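Human CYP2D6 (5 nM) with 30 uM Luciferin-ME EGE (at Km) in 100 mM KPO4, compound preincubated 10 min, then NADPH regeneration system for 60 min at room temperature. Luciferin read by luminescence; normalized to 1.43 uM quinidine.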
(In general: In qHTS, concentration-response curves come from the screen itself.)

Test [9] deals with Cytochrome P450 2C19 (Homo sapiens) (UniProt P33261). Briefly: qHTS Assay for Inhibitors and Substrates of Cytochrome P450 2C19 (AID 899). Also: potency is read from the fitted curve at half-maximal effect; nearly all actives have a fitted effect of over 60% in size. The method in brief: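 Signal comes from luciferase acting on luciferin released by CYP2C19-mediated hydroxylation of Luciferin-H EGE, 10uM (KM). Assay mix: 5nM enzyme, 50mM KPO4; 60 min at 37C with NADPH regeneration. Data normalized against 57uM ketoconazole.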
Chain of Cytochrome P450 2C19 (Homo sapiens) (P33261 whole entry, looked up): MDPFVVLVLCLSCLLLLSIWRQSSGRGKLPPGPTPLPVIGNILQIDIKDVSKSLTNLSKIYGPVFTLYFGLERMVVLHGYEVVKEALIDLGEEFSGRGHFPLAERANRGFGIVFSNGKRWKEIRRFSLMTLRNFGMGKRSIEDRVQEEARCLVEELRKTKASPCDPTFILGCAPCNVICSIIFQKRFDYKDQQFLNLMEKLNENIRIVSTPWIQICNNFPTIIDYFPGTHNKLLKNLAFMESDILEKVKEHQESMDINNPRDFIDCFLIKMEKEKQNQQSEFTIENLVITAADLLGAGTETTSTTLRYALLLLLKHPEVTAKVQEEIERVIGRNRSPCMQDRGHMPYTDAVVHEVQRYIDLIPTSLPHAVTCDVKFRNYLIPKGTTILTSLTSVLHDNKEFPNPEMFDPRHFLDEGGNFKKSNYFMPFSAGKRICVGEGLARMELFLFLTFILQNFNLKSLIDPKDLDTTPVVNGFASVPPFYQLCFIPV

Test [10] addresses Dual specificity protein kinase CLK4 (Homo sapiens) (UniProt Q9HAZ1). In words: qHTS Assay for Inhibitors of CDC-like Kinase 4 (Kinase-Glo Assay) (AID 1770). Also: nearly all actives have a fitted effect of over 65% in size. Also: potency is read from the fitted curve at half-maximal effect. The method in brief: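 25 nM Clk4 with 100 uM RS repeat peptide and 1 uM ATP (final) in Tris pH7.5, 10 mM MgCl2, 4.5 h at room temperature. Remaining ATP measured by Kinase-Glo luciferase luminescence.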
Test [11] shares this target. Briefly: qHTS Assay for Inhibitors of CDC-like Kinase 4 (ADP-FP Assay) (AID 1795).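 Also: recombinant human CLK4 phosphorylating RS repeat peptide at 1 µM ATP; % is scaled to controls: 0 for no effect and ±100 for the full control effect; nearly all actives have a fitted effect of over 60% in size.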 The method in brief: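 Recombinant Clk4 (6.25 nM) phosphorylated 100 uM RS repeat peptide with 1 uM ATP in 25 mM Tris pH 7.5, 10 mM MgCl2, 0.5 mM EGTA, 2.5 mM DTT, 0.01% Triton X-100 for 1 h. ADP was detected by Transcreener ADP2 competitive fluorescence polarization after 30 min at room temperature.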

Test [12] has as its target Ubiquitin carboxyl-terminal hydrolase 1 (Homo sapiens) (UniProt O94782). Briefly: Inhibitors of USP1/UAF1: Pilot qHTS (AID 504865).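 Also: rhodamine fluorescence freed from ubiquitin-rhodamine substrate followed over time; top concentration of the series differs between compounds; % is scaled to controls: 0 for no effect and ±100 for the full control effect; nearly all actives have a fitted effect of over 35% in size.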 The method, boiled down: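 USP1/UAF1 complex at 1 nM preincubated 15 min at room temperature with compound, then Ub-Rho substrate added at 150 nM final. Fluorescence (480/540 nm) read kinetically in 50 mM HEPES pH 7.8, 0.5 mM EDTA, 1 mM TCEP, 0.1 mg/ml BSA, 0.01% Tween-20.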

The target of test [13] is Lysosomal acid glucosylceramidase (Homo sapiens) (UniProt P04062). Briefly: Glucocerebrosidase-p2 (AID 348; in the data active = potency below about 10 µM; also: potency is read from the fitted curve at half-maximal effect). The following applies: purified GBA, blue fluorogenic substrate, 40 min. The method in brief:
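Compounds titrated from 0.6 nM upwards against 0.2 nM enzyme in pH 5.9 citric acid/KH2PO4, taurocholate, tween-20; blue fluorogenic substrate 80 uM, 40 min room temperature, stopped and read Ex 365/Em 440 for AC50.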

Test [14] concerns the target Glucocorticoid receptor (Homo sapiens) (UniProt P04150). In words: GR-GFP Redistribution (AID 450;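 active = compounds whose dose series gives a full or clear partial fitted curve of increased nuclear translocation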; also: potency is read from the fitted curve at half-maximal effect). As to conditions: U2OS GR-GFP nuclear translocation, laser cytometry, 2 h.
Test [15] deals with 3',5'-cyclic-AMP phosphodiesterase 4B (Homo sapiens) (UniProt Q07343). Briefly: qHTS Assay for Inhibitors of PDE-IV (AID 607; active = well fitted activation curve with a large enough effect in the main read-out, with a control signal flat, not every such curve was filed as active; also: % of control where 0% means no effect). The method, boiled down: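 Cell-based read-out of cAMP via a modified cyclic nucleotide-gated channel and membrane potential dye (535/590 nm) in HEK293 cells expressing PDE4 endogenously. Compounds tested up to 22.9 uM final; 100 uM RO 20-1724 reference.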
Chain of 3',5'-cyclic-AMP phosphodiesterase 4B (Homo sapiens) (Q07343 whole entry, looked up): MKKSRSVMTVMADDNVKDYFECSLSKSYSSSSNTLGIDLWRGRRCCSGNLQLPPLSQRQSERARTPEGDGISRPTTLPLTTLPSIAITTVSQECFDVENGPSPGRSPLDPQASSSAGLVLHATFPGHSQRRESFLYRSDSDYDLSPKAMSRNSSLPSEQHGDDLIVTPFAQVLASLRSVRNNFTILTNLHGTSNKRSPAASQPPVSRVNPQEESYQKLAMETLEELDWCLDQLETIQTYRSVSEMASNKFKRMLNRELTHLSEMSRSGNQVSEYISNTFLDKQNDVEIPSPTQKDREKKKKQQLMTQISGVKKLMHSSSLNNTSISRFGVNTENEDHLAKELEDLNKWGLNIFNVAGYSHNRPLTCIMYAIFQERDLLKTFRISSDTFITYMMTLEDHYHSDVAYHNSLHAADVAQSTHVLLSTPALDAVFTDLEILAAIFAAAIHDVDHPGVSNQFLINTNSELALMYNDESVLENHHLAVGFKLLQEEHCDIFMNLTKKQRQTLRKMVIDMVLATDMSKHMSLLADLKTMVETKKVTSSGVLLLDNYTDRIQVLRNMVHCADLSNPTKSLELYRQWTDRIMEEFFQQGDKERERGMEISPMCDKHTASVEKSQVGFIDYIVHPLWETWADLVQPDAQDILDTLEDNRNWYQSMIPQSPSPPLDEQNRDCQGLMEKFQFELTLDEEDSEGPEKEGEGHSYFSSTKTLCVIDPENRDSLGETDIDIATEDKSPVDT

The target in test [16] is Dual specificity protein kinase CLK4 (Homo sapiens) (UniProt Q9HAZ1). Briefly: qHTS Assay for Inhibitors of CDC-like Kinase 4 (ADP-Glo Assay) (AID 1771). Also: potency is read from the fitted curve at half-maximal effect; nearly all actives have a fitted effect of over 70% in size. The method in brief: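 Luminescence from ADP-Glo reports ADP produced by 25 nM Clk4 acting on 100 uM RS repeat peptide with 1 uM ATP over 1 hr at room temperature; residual ATP is depleted before ADP is converted to ATP for detection.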
Chain of Dual specificity protein kinase CLK4 (Homo sapiens) (Q9HAZ1 whole entry, looked up): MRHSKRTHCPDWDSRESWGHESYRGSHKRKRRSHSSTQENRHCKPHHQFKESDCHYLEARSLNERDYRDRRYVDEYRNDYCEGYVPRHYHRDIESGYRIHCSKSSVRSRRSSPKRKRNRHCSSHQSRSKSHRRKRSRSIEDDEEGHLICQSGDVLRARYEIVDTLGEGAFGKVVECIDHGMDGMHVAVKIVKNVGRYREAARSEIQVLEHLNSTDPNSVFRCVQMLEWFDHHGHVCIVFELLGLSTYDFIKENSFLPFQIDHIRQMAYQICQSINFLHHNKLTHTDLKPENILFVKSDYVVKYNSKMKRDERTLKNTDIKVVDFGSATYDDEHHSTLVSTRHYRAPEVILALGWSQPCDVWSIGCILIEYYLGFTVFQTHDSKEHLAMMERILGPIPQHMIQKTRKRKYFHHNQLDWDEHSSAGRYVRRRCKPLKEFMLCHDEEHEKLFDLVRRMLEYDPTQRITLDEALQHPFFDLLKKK

Test [17] can be described thus: qHTS Assay for Identification of Small Molecule Agonists for Hypoxia Response Element Signaling Pathway (AID 914; active = well fitted activation curve with a large enough effect in the signal ratio, with a control signal flat, not every such curve was filed as active; the % refers to the signal ratio; also: % of control where 0% means no effect). The following applies: ME-180 (cervical carcinoma) HRE-bla reporter, beta-lactamase ratio, CoCl2, 17 h; activation: hits give high values. The method, boiled down: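 AC50 values come from titration-series %Activity, taken as the 460/530nm ratio of CCF4 fluorescence (excitation 405nm). CellSensor HRE-bla ME-180 cells were treated 17 hours at 37 C with compound plus an EC50 level of CoCl2.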

Test [18] concerns the target Cytochrome P450 3A4 (Homo sapiens) (UniProt P08684). In words: qHTS Assay for Inhibitors and Substrates of Cytochrome P450 3A4 (AID 884). Also: potency is read from the fitted curve at half-maximal effect; nearly all actives have a fitted effect of over 50% in size. The method, boiled down:
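20 nM human CYP3A4 with 25 uM Luciferin-PPXE (at KM) in 200 mM KPO4, preincubated 10 min with compound; NADPH regeneration started a 60 min RT reaction. Luciferin detected by luminescence, normalized to 57 uM ketoconazole as full inhibition.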

Chain of Glucocorticoid receptor (Homo sapiens) (P04150 whole entry, looked up, the tested form may be a part): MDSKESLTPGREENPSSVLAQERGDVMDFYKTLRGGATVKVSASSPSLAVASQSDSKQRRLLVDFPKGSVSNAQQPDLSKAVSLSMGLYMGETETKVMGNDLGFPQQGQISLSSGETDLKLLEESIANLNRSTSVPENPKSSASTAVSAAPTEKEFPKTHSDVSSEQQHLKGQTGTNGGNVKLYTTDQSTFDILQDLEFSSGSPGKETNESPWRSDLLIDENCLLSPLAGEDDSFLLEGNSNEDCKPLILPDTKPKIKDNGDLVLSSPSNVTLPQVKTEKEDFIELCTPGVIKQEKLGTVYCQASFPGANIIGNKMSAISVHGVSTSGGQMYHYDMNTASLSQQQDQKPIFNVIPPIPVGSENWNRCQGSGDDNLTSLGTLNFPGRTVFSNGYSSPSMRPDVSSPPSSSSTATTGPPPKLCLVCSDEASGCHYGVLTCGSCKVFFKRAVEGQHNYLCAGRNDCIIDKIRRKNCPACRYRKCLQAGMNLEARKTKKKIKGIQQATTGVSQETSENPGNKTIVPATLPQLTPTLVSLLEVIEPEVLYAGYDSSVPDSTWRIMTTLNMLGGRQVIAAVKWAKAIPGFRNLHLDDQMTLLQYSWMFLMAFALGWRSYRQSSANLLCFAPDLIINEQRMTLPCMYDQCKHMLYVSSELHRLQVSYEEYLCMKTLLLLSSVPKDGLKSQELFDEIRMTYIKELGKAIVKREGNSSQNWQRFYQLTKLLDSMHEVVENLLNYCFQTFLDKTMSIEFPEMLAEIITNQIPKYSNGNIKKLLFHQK
Chain of Ubiquitin carboxyl-terminal hydrolase 1 (Homo sapiens) (O94782 whole entry, looked up): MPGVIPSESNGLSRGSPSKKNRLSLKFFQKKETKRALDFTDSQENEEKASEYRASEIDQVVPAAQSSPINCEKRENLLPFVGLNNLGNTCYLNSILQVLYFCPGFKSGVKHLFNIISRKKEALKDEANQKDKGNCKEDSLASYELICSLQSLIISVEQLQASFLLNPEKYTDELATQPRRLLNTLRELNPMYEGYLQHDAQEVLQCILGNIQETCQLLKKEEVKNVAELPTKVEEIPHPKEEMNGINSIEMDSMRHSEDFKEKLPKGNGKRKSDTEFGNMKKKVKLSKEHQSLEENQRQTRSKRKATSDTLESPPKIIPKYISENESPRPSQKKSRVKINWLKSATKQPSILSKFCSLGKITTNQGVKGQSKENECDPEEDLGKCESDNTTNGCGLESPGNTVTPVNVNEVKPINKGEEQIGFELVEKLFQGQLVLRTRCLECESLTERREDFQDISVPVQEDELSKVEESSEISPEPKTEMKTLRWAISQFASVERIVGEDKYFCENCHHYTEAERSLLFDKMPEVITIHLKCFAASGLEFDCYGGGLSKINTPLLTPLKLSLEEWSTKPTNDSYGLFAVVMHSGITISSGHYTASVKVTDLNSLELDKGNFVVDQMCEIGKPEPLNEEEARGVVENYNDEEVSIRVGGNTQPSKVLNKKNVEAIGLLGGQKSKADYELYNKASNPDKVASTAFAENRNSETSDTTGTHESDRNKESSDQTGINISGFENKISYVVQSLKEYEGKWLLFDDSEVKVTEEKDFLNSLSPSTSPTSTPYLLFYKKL
Chain of Lysosomal acid glucosylceramidase (Homo sapiens) (P04062 whole entry, looked up): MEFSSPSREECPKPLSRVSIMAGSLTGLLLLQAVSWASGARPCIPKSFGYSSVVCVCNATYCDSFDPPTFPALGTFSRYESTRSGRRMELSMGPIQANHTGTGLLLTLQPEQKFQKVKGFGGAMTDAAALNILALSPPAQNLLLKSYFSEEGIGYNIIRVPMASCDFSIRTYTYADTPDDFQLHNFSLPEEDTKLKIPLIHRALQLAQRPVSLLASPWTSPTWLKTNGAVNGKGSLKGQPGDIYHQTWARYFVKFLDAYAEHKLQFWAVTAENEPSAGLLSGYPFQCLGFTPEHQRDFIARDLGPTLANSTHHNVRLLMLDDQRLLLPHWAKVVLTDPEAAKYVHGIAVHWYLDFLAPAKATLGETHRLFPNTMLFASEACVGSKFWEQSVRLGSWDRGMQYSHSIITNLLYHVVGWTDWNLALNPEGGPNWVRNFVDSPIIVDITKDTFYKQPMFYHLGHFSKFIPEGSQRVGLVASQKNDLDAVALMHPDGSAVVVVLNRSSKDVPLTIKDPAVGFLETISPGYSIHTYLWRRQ
Chain of Cytochrome P450 3A4 (Homo sapiens) (P08684 whole entry, looked up): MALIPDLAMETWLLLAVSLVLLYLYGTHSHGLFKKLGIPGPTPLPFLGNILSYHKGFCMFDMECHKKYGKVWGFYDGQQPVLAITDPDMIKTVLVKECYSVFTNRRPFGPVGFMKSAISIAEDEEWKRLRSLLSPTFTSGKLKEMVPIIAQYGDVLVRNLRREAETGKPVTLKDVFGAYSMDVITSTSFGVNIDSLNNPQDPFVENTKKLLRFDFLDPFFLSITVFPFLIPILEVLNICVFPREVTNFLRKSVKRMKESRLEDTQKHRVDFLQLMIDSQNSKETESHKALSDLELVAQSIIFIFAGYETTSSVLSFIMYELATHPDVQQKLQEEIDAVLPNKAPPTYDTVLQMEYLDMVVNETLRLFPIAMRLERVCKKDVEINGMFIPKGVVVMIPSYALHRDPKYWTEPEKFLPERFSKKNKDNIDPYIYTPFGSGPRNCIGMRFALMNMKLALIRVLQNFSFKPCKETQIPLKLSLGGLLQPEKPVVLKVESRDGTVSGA

In the case of `CCNc1ncc2nc(CCc3ccccc3)c(=O)n(C3CC3)c2n1`, the activity change, negative = inhibition in test [1] was -7.57%; in [3], 11.9%. Moreover, the Potency in test [2] was 3.16 µM (active); in test [5], over 46 µM; in test [8] it was 0.398 µM (active); in [9], 6.31 µM (active). Further, the call in test [4] and in test [7] was inactive. Also, the Potency result in test [6], in [10], in test [11] and in test [12] was “inactive” in each case.
As to `CN(C)c1nc(-c2ccc3c(c2)OCO3)nc2ccccc12`, the Potency was over 11.4 µM in test [13] and over 46 µM in test [14]. Moreover, the call in test [4] was inactive. For the same molecule, the Potency result in test [6], in test [15], in test [10] and in test [11] was “inactive” throughout.
Consider `CN(C)C(=O)c1ccc(-c2cc(NCc3ccccc3)ncn2)cc1`, for which, in [1], the activity change, negative = inhibition was -9.2%. The figures for the Potency in test [2], in test [10] and in test [16] were 12.6 µM (active), 25.1 µM (active) and 31.6 µM (active), respectively. For the same molecule, the outcome in test [4] was inactive. Moreover, the Potency result in test [6], in test [15] and in test [12] was “inactive” in each case.
In the case of `COc1ncc2nc(-c3cccs3)c(=O)n(CCC#N)c2n1`, the Potency was over 11.4 µM in test [13], 6.31 µM (active) in test [2], over 9.22 µM in [14] and over 46 µM in test [5]. The activity change, negative = inhibition in [1] was 10.4%. For the same molecule, the molecule was classed as inactive in test [4] and in test [7]. For the same molecule, the Potency entry in test [6], in test [15], in test [10] and in test [11] was “inactive” each time. Also, the activation in [17] is 25.6%.
In the case of `CN(C)C(=O)c1ccc(-c2nc(Nc3ccccc3)c3ccccc3n2)cc1`, the Potency is 0.398 µM (active) in [2], over 46 µM in [5] and 15.8 µM (active) in [10]. The activity change, negative = inhibition in [3] is 2.53%. Also, the molecule was classed as inactive in test [4] and in [7]. The Potency result in [6] and in test [12] was “inactive” each time.
Consider `COc1ccc2[nH]cc(CCNc3cc(-c4cccc(C#N)c4)ncn3)c2c1`, for which the Potency is over 11.4 µM in test [13]; 0.794 µM (active) in test [2]; over 46 µM in test [14]; over 46 µM in test [5]; 3.98 µM (active) in test [18]; 7.94 µM (active) in test [9]. Besides, the Potency in test [10] was 25.1 µM (active). Besides, the activity change, negative = inhibition in [1] was -15.9%. The call in test [4] and in test [7] was inactive. In addition, the Potency entry in test [6] and in test [15] was “inactive” in each case.
